NadD inh: inhibitors of S. aureus NadD, primary screen, biochemical, colorimetric, uHTS | inhibition, % at 20 µM | hit rate 0.78% among 360,000 | AID 602399, 2012 | purified NadD enzyme, colorimetric absorbance read-out; in the data active means inhibition above about 26%
MsrA act: bovine MsrA enzyme activators, primary screen, biochemical, absorbance, HTS. Methionine sulfoxide reductase A (Bos taurus). purified bovine MsrA, absorbance read-out. activation, % at 10.6 µM. hit rate 0.3% among 360,000. AID 602163, 2012; in the data active means activation above about 7.5%
MsrA inh: bovine MsrA enzyme inhibitors, primary screen, biochemical, absorbance, HTS | Methionine sulfoxide reductase A (Bos taurus) | purified bovine MsrA, absorbance read-out | inhibition, % at 15.5 µM | hit rate 0.75% among 360,000 | AID 651718, 2012; in the data active means inhibition above about 4.5%
rCAG binder: binders of r(CAG) RNA repeats, primary screen, biochemical, fluorescence; r(CAG) RNA repeat, TO-PRO-1 dye displacement fluorescence; inhibition, % at 3 µM; hit rate 1.3% among 370,000; AID 651821, 2012;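 active means inhibition above the plate cutoff, the mean of all test compounds on that plate plus 3 SD, cut at about 35% in these data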;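 further: higher means more dye released from RNA so lower well fluorescence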
rCAG bind conf: small molecules binding CAG repeat RNA – biochemical, fluorescence, confirmation; hit rate 70% among 4,300; inhibition, % at 3 µM; r(CAG) RNA repeat, TO-PRO-1 dye displacement fluorescence; shares compounds with rCAG binder; AID 652065, 2013;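 active means inhibition above a per-plate cutoff, the mean inhibition of sample wells plus 3 SD, cut at about 35% in these data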;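 further: loss of TO-PRO-1 fluorescence as compound displaces dye from 1x1 AA loop RNA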
dCAG dye counter: displacement of TO-PRO-1 from CAG DNA duplex, counter-screen for rCAG RNA repeat binder project, biochemical, fluorescence, TO-PRO-1 dye, d(CAG) DNA oligo | shares compounds with rCAG binder | inhibition, % at 3 µM | hit rate 94% among 4,300 | AID 652068, 2013 | d(CAG) DNA oligo TO-PRO-1 dye displacement;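 active means inhibition above its plate's cutoff, the mean test-well inhibition plus 3 SD, cut at about 4.8% in these data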;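 further: hits displace the dye from DNA and so lower well fluorescence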
dCAG dye DR: inhibitors of DNA CAG/GTC TO-PRO-1 complex, dose response, counter-screen for rCAG RNA repeat binder project, biochemical, fluorescence, TO-PRO-1 dye; IC50, µM; AID 686960, 2013; hit rate 20% among 250; DNA CAG/GTC duplex TO-PRO-1 dye displacement fluorescence; shares compounds with rCAG binder; in the data active means IC50 below about 10 µM
Large screens that a line does not name were inactive (follow-up assays come after a bar, where shown). Hits are enriched below; roughly 2.7% of the tested compounds scored in any of these assays.

COc1ccc([C@@H]2CC=C(C(=O)O)[C@H](c3cccc(Cl)c3)N2S(=O)(=O)c2ccc(C)cc2)cc1OC	rCAG binder 39 | rCAG bind conf inactive | dCAG dye counter 7.0
CCN(CC)S(=O)(=O)c1ccc(N2CCOCC2)c(NS(=O)(=O)c2ccc(Cl)s2)c1	rCAG binder 43.9 | rCAG bind conf 39.1 | dCAG dye counter 10.1
O=C1N=c2ccccc2=C1c1sc(Nc2cccc(O)c2)nc1O	rCAG binder 60.5 | rCAG bind conf inactive | dCAG dye counter 15.0
COc1ccc(Cl)cc1Nc1nc(-c2sc(NC(=O)c3ccco3)nc2C)cs1	rCAG binder 35.4 | rCAG bind conf inactive | dCAG dye counter 17.0
O=C(O)c1[nH]c2ccc(Cl)cc2c1CCN1C(=O)c2ccccc2C1=O	rCAG binder 50.2 | rCAG bind conf inactive | dCAG dye counter 6.3
CCc1cc(C(=O)Cc2ccc(F)cc2)c(O)cc1O	none
O=C(CSc1nncc(=O)[nH]1)Nc1cccc([N+](=O)[O-])c1	none
O=C(c1ccco1)N1N=C(c2cccs2)CC1c1cc([N+](=O)[O-])ccc1O (stereo unspecified)	rCAG binder 54 | rCAG bind conf 35 | dCAG dye counter 13
CC(=O)N1N=C(N)SC1c1ccc(Cl)c(Cl)c1 (stereo unspecified)	none
CSc1ccc(OC2(C)CCN(Cc3cc4ccccc4o3)C2)cc1 (stereo unspecified)	none
Cc1ccc(-c2nn(-c3ccccc3)cc2/C=N/NS(=O)(=O)c2ccccc2)cc1	rCAG binder 37.1 | rCAG bind conf 41.1 | dCAG dye counter 13.7
O=C(COC(=O)c1cccs1)NCc1ccccc1	none
Cc1ccc(S(=O)(=O)Oc2ccc(/C=N/N=C3/NC(=O)C(CC(=O)O)S3)cc2)cc1[N+](=O)[O-] (stereo unspecified)	rCAG binder 40.8 | rCAG bind conf inactive | dCAG dye counter 8.5
COc1cc(/C=C2/C(=O)NN(c3ccc(Cl)c(Cl)c3)C2=O)cc([N+](=O)[O-])c1O	rCAG binder 98.9 | rCAG bind conf 65.9 | dCAG dye counter 23.4
Clc1cccc(Cc2c(-c3ccccc3)nc3ccc(Br)cn23)c1	rCAG binder 45.5 | rCAG bind conf 37.7 | dCAG dye counter 9.2
CC(=C\c1ccccc1)/C=C1/SC(=S)N(CCCC(=O)O)C1=O	rCAG binder 37.2 | rCAG bind conf 48.8 | dCAG dye counter 14.5
COC(=O)c1ccc(N2NC(=O)/C(=C/c3cc(OC)c(O)c(OC)c3)C2=O)cc1	rCAG binder 41.7 | rCAG bind conf inactive | dCAG dye counter 4.6
O=C(O)c1cc(O)c2c(c1)[C@@H]([C@H]1c3cc(C(=O)O)cc(O)c3C(=O)c3c(O[C@@H]4O[C@H](CO)[C@@H](O)[C@H](O)[C@H]4O)cccc31)c1cccc(OC3O[C@H](CO)[C@@H](O)[C@H](O)[C@H]3O)c1C2=O (stereo partly specified)	rCAG binder 100.2 | rCAG bind conf 86.0 | dCAG dye counter 52.1
COc1ccc(N(CC(=O)Nc2cc(Cl)ccc2OC)S(=O)(=O)c2c(C)[nH]c(=O)[nH]c2=O)cc1	rCAG binder 49.0 | rCAG bind conf 39.4 | dCAG dye counter 13.3
CN1CCCC(C)(C(=O)Nc2ccc3scnc3c2)C1 (stereo unspecified)	none
CC(C)CN(CC(C)C)S(=O)(=O)N1CCC(C(=O)NCc2ccc3c(c2)OCO3)CC1	none
O=c1c2ccccc2n(Cc2ccno2)n1[C@@H](Cc1ccccc1)Cn1cc(-c2ccc(-c3ccccc3)cc2)nn1	none (no result: NadD inh, MsrA act, MsrA inh)
COc1cc(OC)c(OC)cc1/C=N/NC(=O)c1ccc2nc[nH]c2c1	none
COc1cccc(-c2nc(-c3ccccc3)c(-c3ccccc3)[nH]2)c1OCC(=O)O	rCAG binder 64 | rCAG bind conf 61 | dCAG dye counter 19
CC[n+]1ccc(/C=C/c2ccc(N(C)C)cc2)c2ccccc21	none
COc1ccc(Cn2cc(CN3[C@H](Cc4ccccc4)COc4cc(Br)ccc4S3(=O)=O)nn2)cc1	none (no result: NadD inh, MsrA act, MsrA inh)
Cc1ccc([C@@H]2CC=C(C(=O)O)[C@H](c3ccc(F)cc3)N2S(=O)(=O)c2ccc(C)cc2)cc1	rCAG binder 54 | rCAG bind conf 61 | dCAG dye counter 24
O=C(O)CCC(=O)OCCN(Cc1ccc(Oc2ccc([N+](=O)[O-])cc2)cc1)C(=O)C(Cl)Cl	none
CCOC(=O)C1=C(O)/C(=C\c2ccc(CNC(=O)C(=O)Nc3ccccc3)o2)N=C1C	rCAG binder 46 | rCAG bind conf 39 | dCAG dye counter 19
Cc1ccc(S(=O)(=O)/N=C2/NC(=O)/C(=C/c3ccccc3)S2)cc1	MsrA inh 4.6, rCAG binder 83.8 | rCAG bind conf 70.7 | dCAG dye counter 29.7 | dCAG dye DR 4.89
CC(Sc1nnc(NC2CC2)s1)C(=O)Nc1ccc(N2CCOCC2)cc1 (stereo unspecified)	none
COc1cc2c3c(c1)c(C1=NC(=S)NC1=O)c(O)n3C(C)(C)C=C2C	none
CCCCCCN1CCN(C2CN(CCCC)S(=O)(=O)C2)CC1 (stereo unspecified)	none
Cc1ccc(NC(=S)NC(=O)/C=C/c2ccco2)c(O)c1	rCAG binder 34.9 | rCAG bind conf 38.3 | dCAG dye counter 15.2
C=Cc1c(C)c2cc3[nH]c(cc4nc(cc5nc(cc1[nH]2)C(C)=C5CCC(=O)O)C(CCC(=O)O)=C4C)c(C)c3C=C	rCAG binder 90.3 | rCAG bind conf 87.1 | dCAG dye counter 57.1
O=S(=O)(Nc1nc(-c2ccco2)c(-c2ccco2)s1)c1ccc(F)cc1F	rCAG binder 62 | rCAG bind conf 53 | dCAG dye counter 20
CCOC(=O)COc1ccc(C(C)c2ccc(NC(=O)OC(C)(C)C)cc2)cc1 (stereo unspecified)	none (no result: NadD inh, MsrA act, MsrA inh)
Cc1ccc(C(=O)Nc2ccccc2C(=O)NC(Cc2c[nH]c3ccccc23)C(=O)O)cc1 (stereo unspecified)	rCAG binder 61.0 | rCAG bind conf 62.5 | dCAG dye counter 24.1
O=C1N=c2ccccc2=C1c1sc(NS(=O)(=O)c2ccccc2)nc1O	rCAG binder 41.3 | rCAG bind conf inactive | dCAG dye counter 6.0
COc1ccc(C(C)(NC(C)=O)c2nc(-c3ccc(F)c(Cl)c3)cs2)cc1 (stereo unspecified)	none
Cn1ncc2c(=S)[nH]c(=S)[nH]c21	none
COc1cc(/C=C2\SC(=S)N(Nc3ncc(C(F)(F)F)cc3Cl)C2=O)ccc1O	rCAG binder 52.6 | rCAG bind conf 62.7 | dCAG dye counter 32.4
N#CCC[C@@H]1CC[C@]2(CCCN(C(=O)c3cccnc3)C2)O1	none (no result: NadD inh, MsrA act, MsrA inh)
COc1cc2c(cc1OC)-c1cc(Nc3ccc(C)cc3)nc(=O)n1CC2	none
Cc1ccc(C)c(NC(=O)C2CC(O)CN2C(=O)Oc2ccccc2)c1 (stereo unspecified)	none
O=C(O)CSc1cc(C(=O)c2ccccc2O)cn2c(=O)c3c4c(sc3nc12)CCCC4	rCAG binder 46.8 | rCAG bind conf 85.2 | dCAG dye counter 61.1

Source: PubChem
